Source: PubChem BioAssay (NCATS)
Several values for one entry are separate records, joined by “and”; a condition that tells them apart may be missing. Equal entries are not always repeated. Records with an inconclusive call do not appear. Activity calls are given as the source filed them. Calls follow the shape of the dose curve; as a rule, active = well fitted inhibition curve with a large enough effect; inconclusive = small, poorly fitted or top-dose-only effect; inactive = flat fitted curve, though single readings scatter.

What was measured:
[1] = tested on: CRL-7250; test: Cytotoxic Profiling of Annotated Libraries Using Quantitative High-Throughput Screening (AID 1296008); conditions: Five cell lines viability, CellTiter-Glo ATP luminescence, 48-72 h; max response: active compounds read low; also: potency is read from the fitted curve at half-maximal effect; as to max response: % is scaled to controls: 0 for no effect and ±100 for the full control effect
Procedure, shortened: (§1)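 Compounds were pin-transferred onto cells and incubated 48 or 72 hr at 37 degree Celsius, 95% humidity. CellTiter-Glo was added, plates sat 10 min at room temperature, then ATP-coupled luminescence was imaged as the viability read-out.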

[2] = tested on: HEK293; test: as above; conditions: Five cell lines viability, CellTiter-Glo ATP luminescence, 48-72 h; max response: active compounds read low
Procedure, shortened: as §1

[3] = tested on: HaCat; test: as above; conditions: Five cell lines viability, CellTiter-Glo ATP luminescence, 48-72 h; max response: active compounds read low
Procedure, shortened: as §1

[4] = tested on: KB-3-1; test: as above; conditions: Five cell lines viability, CellTiter-Glo ATP luminescence, 48-72 h; max response: active compounds read low
Procedure, shortened: as §1

[5] = tested on: NIH3T3; test: as above; conditions: Five cell lines viability, CellTiter-Glo ATP luminescence, 48-72 h; max response: active compounds read low
Procedure, shortened: as §1

[6] = tested on: TAB109; test: qHTS profiling for inhibitors of Plasmodium falciparum proliferation (AID 504749);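 also: 0% = DMSO vehicle and full inhibition = artemisinin control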; conditions: P. falciparum in erythrocytes, SYBR Green DNA, 72 h; series mostly up to 28.7 µM
Procedure, shortened: (§2)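 Quantitative HTS: compounds pinned into medium, infected erythrocytes added (0.3% parasitemia, 2.5% hematocrit), 72 h culture at 37 C under 5% CO2. Saponin/Triton lysis with SYBR Green I, overnight RT, then fluorescence read.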

[7] = tested on: TAB113; test: as above; conditions: P. falciparum in erythrocytes, SYBR Green DNA, 72 h; series mostly up to 28.7 µM
Procedure, shortened: as §2

[8] = tested on: TAB165; test: as above; conditions: P. falciparum in erythrocytes, SYBR Green DNA, 72 h; series mostly up to 28.7 µM
Procedure, shortened: as §2

[9] = tested on: W2; test: as above; conditions: P. falciparum in erythrocytes, SYBR Green DNA, 72 h; series mostly up to 28.7 µM
Procedure, shortened: as §2

[10] = tested on: HACAT; test: qHTS assay to identify novel small-molecules to repurpose for Merkel cell carcinoma treatment (AID 1296009); conditions: MCC and control cell lines, CellTiter-Glo viability, 72 h; at 44.8 µM (top of the series) unless noted
Procedure, shortened: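 Viability readout: ATP luminescence (CellTiter-Glo) after 72 hr drug exposure at 37 degree celsius. Dose-response format was 8 points for NPC and 11 points for MIPE; data normalized to in-plate controls.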
Also: nearly all actives have a fitted effect of over 60% in size.

CC/C=C(\C(=O)N[C@@H]1C(=O)N2C(C(=O)OCOC(=O)C(C)(C)C)=C(COC(N)=O)CS[C@H]12)c1csc(N)n1
inactive: max response [1] -3.67% | max response [2] 1.21% | max response [3] -0.519% and -7.83% | max response [4] -16.1% and -3.61% | max response [5] -1.08%

OCC(O)CN1CCN(c2ccccc2)CC1 (stereo not drawn)
inactive: Potency [6] | Potency [7] | Potency [8] | Potency [9] | max response [1] 0.497% and 1.49% | max response [2] -1.21% | outcome [2] | max response [3] -30% | max response [4] -6.94% and 8% | max response [5] -1.52% | outcome [5]

C[C@]12CC[C@@H]3c4ccc(O)cc4CC[C@H]3[C@@H]1CC[C@@H]2OC(=O)CCC1CCCC1
inactive: max response [1] -19.6% | outcome [1] | max response [2] -8.4% | outcome [3] | max response [5] 2.8% | outcome [10]

CCN(CC)C(=O)Nc1ccc(OCC(O)CNC(C)(C)C)c(C(C)=O)c1 (stereo not drawn)
inactive: max response [1] -2.26% and 4.22% | max response [2] -6.49% | outcome [2] | outcome [3] | max response [4] 3.46% and 6.71% | max response [5] -5.4% and -0.794% | outcome [10]

CS(=O)(=O)c1ccc([C@@H](O)[C@@H](CF)NC(=O)C(Cl)Cl)cc1
inactive: max response [1] -8.92% | outcome [1] | max response [3] 3.4% | outcome [3] | max response [4] -19.8% | max response [5] -3.77% and 0.419% | outcome [10]
active: Potency [2] 2.99 µM

CCOc1nc2cccc(C(=O)O)c2n1Cc1ccc(-c2ccccc2-c2nn[nH]n2)cc1
inactive: Potency [6] | max response [1] -0.772% | outcome [1] | max response [2] -7.13% and 4.6% | max response [3] -22.9% and -2.42% | max response [4] -0.374% and 6.58% | max response [5] 4.21% | outcome [5]

Cc1cccc(Nc2cc(Cl)nc(SCC(=O)O)n2)c1C
inactive: Potency [6] | Potency [7] | Potency [8] | Potency [9] | max response [1] 0.443% and 0.95% | max response [2] 1.85% and -1.17% | max response [3] 1.74% | outcome [3] | max response [4] 6.42% and 8.75% | max response [5] -16.8% and 0.675% | outcome [10]

COc1cc(C)c(Cc2cnc(N)nc2N)cc1OC
inactive: Potency [6] | Potency [7] | Potency [8] | max response [1] 0.178% | outcome [2] | outcome [3] | max response [4] 7.84% | max response [5] 0.338% | outcome [10]

N[C@@H](CSSC[C@H](N)C(=O)O)C(=O)O
inactive: outcome [1] | outcome [2] | outcome [3] | max response [4] 4.84% | max response [5] 0.783% | outcome [10] inactive [at 0.588 µM]

c1ccc2c(CC3=NCCN3)cccc2c1
inactive: max response [1] -1.39% | outcome [2] | max response [3] -1.06% | max response [4] -1.96% and -17.3% and -10.3% | max response [5] 1.32%

Cc1ncc(COP(=O)(O)O)c(C=O)c1O
inactive: Potency [6] | Potency [7] | Potency [8] | Potency [9] | max response [1] 2.82% | outcome [2] | outcome [3] | max response [4] -1.97% | max response [5] 3.84% | outcome [10]

NC(CSCC(=O)O)C(=O)O (stereo not drawn)
inactive: Potency [6] | Potency [7] | Potency [8] | Potency [9] | outcome [1] | outcome [2] | outcome [3] | max response [4] -5.75% | outcome [5] | outcome [10]

N[C@H]1C(O)O[C@H](CO)[C@@H](O)[C@@H]1O (stereo partly drawn)
inactive: max response [1] -7.05% | outcome [2] | outcome [3] | max response [4] 2.62% | max response [5] -13.4% | outcome [10]

CN(N=O)C(=O)N[C@@H]1[C@@H](O)[C@H](O)[C@@H](CO)O[C@@H]1O
inactive: outcome [1] | outcome [2] | outcome [3] | max response [4] 28.6% | outcome [5] | outcome [10]

O=C1N=C(O)CN1/N=C/c1ccc(-c2ccc([N+](=O)[O-])cc2)o1
inactive: outcome [1] | max response [2] -11.3% | outcome [3] | max response [4] 4.36% | max response [5] -4.3% | outcome [10]

OCC(CO)N[C@H]1C[C@](O)(CO)[C@@H](O)[C@H](O)[C@H]1O
inactive: max response [1] -4.94% | outcome [2] | outcome [3] | max response [4] -14.4% | max response [5] 3.34% | outcome [10]

N[C@H](C(=O)O)c1ccc(O)cc1
inactive: max response [1] 3.21% | outcome [2] | outcome [3] | max response [4] 2.74% | max response [5] -1.62% | outcome [10] inactive [at 17.4 µM]

CCCCOC(=O)c1ccc(O)cc1
inactive: Potency [6] | Potency [7] | Potency [8] | max response [1] 0.245% | outcome [2] | outcome [3] | max response [4] 0.659% | max response [5] -12.6% | outcome [10]

C[C@H]1O[C@H](O[C@H]2[C@H](O)[C@@H](O)[C@@H](O[C@H]3[C@H](O)[C@@H](O)[C@H](O)O[C@@H]3CO)O[C@@H]2CO)[C@H](O)[C@@H](O)[C@@H]1N[C@H]1C=C(CO)[C@@H](O)[C@H](O)[C@H]1O
inactive: outcome [1] | outcome [2] | outcome [3] | max response [4] -3.3% | outcome [5] | outcome [10]

Nc1ccc(S(=O)(=O)Nc2ccccc2)cc1
inactive: Potency [6] | Potency [7] | Potency [8] | Potency [9] | outcome [1] | outcome [2] | outcome [3] | max response [4] 8.52% | max response [5] 3.32% | outcome [10]

CCCc1c(OCCCCc2nn[nH]n2)ccc(C(C)=O)c1O
inactive: Potency [6] | Potency [7] | Potency [8] | max response [1] -1.12% | outcome [2] | outcome [3] | max response [4] -12.2% | max response [5] 2.45% | outcome [10]

CN(C)CCCN1c2ccccc2CCc2ccccc21
inactive: max response [1] 0.991% | max response [3] -28.4% | max response [4] -10.8% | max response [5] -1.95%
active: Potency [2] 13.3 µM

O=C(O)[C@H](O)c1ccccc1
inactive: max response [1] -7.55% | outcome [2] | outcome [3] | max response [4] 5.08% | outcome [5] | outcome [10]

Cn1cc[nH]c1=S
inactive: max response [1] 4.5% | outcome [2] | outcome [3] | max response [4] 10.2% | outcome [5] | outcome [10]

CC1(C)[C@@H]2CC[C@@]1(C)C(=O)C2
inactive: Potency [6] | Potency [7] | Potency [8] | Potency [9] | outcome [1] | outcome [2] | outcome [3] | max response [4] -13.1% | max response [5] -6.56% | outcome [10]

COC(=O)[C@H]1[C@H]2C[C@@H]3c4[nH]c5cc(OC)ccc5c4CCN3C[C@H]2C[C@@H](OC(=O)COc2ccc(OC)cc2)[C@@H]1OC
inactive: max response [1] -0.18% | outcome [2] | outcome [3] | max response [4] 0.718% | outcome [5] | outcome [10]

C[C@@H]1CCN(C(=O)[C@H](CCCN=C(N)N)NS(=O)(=O)c2cccc3c2NC[C@H](C)C3)[C@@H](C(=O)O)C1
inactive: max response [1] 0.468% | outcome [2] | max response [3] 0.409% | max response [4] 1.81% | outcome [5]

O=C1O[C@H](CO)[C@@H](O)[C@H](O)[C@H]1O
inactive: outcome [1] | outcome [2] | outcome [3] | max response [4] 25.2% | max response [5] -2.57% | outcome [10]

C[C@H](NC(CCc1ccccc1)C(=O)O)C(=O)N1CCC[C@H]1C(=O)O (stereo partly drawn)
inactive: outcome [1] | max response [2] 3.49% | outcome [3] | max response [4] -16.2% | max response [5] 1.23% | outcome [10]

C/C(=C(\CCOP(=O)(O)O)SC(=O)c1ccccc1)N(C=O)Cc1cnc(C)nc1N
inactive: max response [1] -3.12% | outcome [2] | outcome [3] | max response [4] 9.44% | outcome [5] | outcome [10] inactive [at 4.96 µM]

O=C(O)c1ccccn1
inactive: Potency [6] | Potency [7] | Potency [8] | Potency [9] | max response [1] -6.73% | outcome [2] | outcome [3] | max response [4] -2.2% | outcome [5] | outcome [10]

Cc1ncc([N+](=O)[O-])n1CC(O)CCl (stereo not drawn)
inactive: max response [1] 0.168% | outcome [2] | outcome [3] | max response [4] 18% | max response [5] -5.9% | outcome [10]

Nc1nc2c(ncn2CCC(CO)CO)c(=O)[nH]1
inactive: Potency [6] | Potency [7] | Potency [8] | Potency [9] | max response [1] -22.4% and -4.66% | max response [2] -4.76% and -4.47% | outcome [3] | max response [4] 13.5% and 1.71% | max response [5] 1.75% | outcome [5] | outcome [10]

O=C(O)COc1nn(Cc2ccccc2)c2ccccc12
inactive: Potency [6] | Potency [7] | Potency [8] | max response [1] -2.07% | outcome [2] | outcome [3] | max response [4] -3.25% | max response [5] 2.16% | outcome [10]

O=C(O)[C@@H]1CSCN1
inactive: Potency [6] | Potency [7] | Potency [8] | max response [1] -15.8% | outcome [2] | outcome [3] | max response [4] 0.966% | outcome [5] | outcome [10]

CN1[C@@H]2CC[C@H]1CC(OC(=O)C(O)c1ccccc1)C2 (stereo partly drawn)
inactive: max response [1] 1.28% | max response [2] -8.16% | outcome [3] | max response [4] 3.38% and -1.31% and -10.9% | outcome [5] | outcome [10]

C[C@@H]1CC[C@@]2(OC1)O[C@H]1C[C@H]3[C@@H]4CC[C@H]5C[C@@H](O)CC[C@]5(C)[C@H]4CC(=O)[C@]3(C)[C@H]1[C@@H]2C
inactive: outcome [1] | outcome [2] | outcome [3] | max response [4] 1.37% | outcome [5] | outcome [10] inactive [at 4.96 µM]

CC(C)C(=O)c1c(C(C)C)nn2ccccc12
inactive: max response [1] -8.07% | max response [2] -1.74% | max response [3] 2.88% | max response [4] -2.88% | max response [5] -15.3%
